# Data published in PubChem BioAssay AID1117362 (Southern Research Institute, 2015).
# The whole screen tested about 3,600 compounds, of which about 100 (2.8%) were called active.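 Rule for the calls: active = inhibition above 30% at one or more concentrations, seen consistently on every test date; inconclusive = results that disagree between repeat test dates; inactive = the rest.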 These entries were drawn from the full list.
# Assay: GST-antibody interaction or FRET quenching – biochemical, TR-FRET, artefact control for Vif-APOBEC3G degradation inhibitor project, dose response (AID 1117362);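 note: biotinylated GST protein used in place of GST-Vif 1-94 and biotin-A3G peptide; detects fluorescence quenchers or blockers of GST binding to anti-GST antibody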
# Details: TR-FRET counter screen, biotin-GST/anti-GST signal; series mostly up to 100 µM; inhibition: at the top concentration
row,Compound,inhibition
1,O=C(C1CCCN1S(=O)(=O)c1cccc2cccnc12)N1CCN(c2ccccc2)CC1 (stereo not drawn),18% (inactive)
2,CCC(C)(C)n1nnnc1C(c1ccc2ncccc2c1)N1CCN(c2ccc(O)cc2)CC1 (stereo not drawn),11.3% (inactive)
3,Cc1ccc2cc(C(c3nnnn3Cc3ccccc3)N3CCc4ccccc43)c(=O)[nH]c2c1 (stereo not drawn),-2.82% (inactive)
4,O=c1oc(/C=C/c2ccco2)nc2sc3c(c12)CCC3,1.89% (inactive)
5,CCOc1ccc(Nc2nc3ccccc3n3nnnc23)cc1,-1.63% (inactive)
6,O=C(Nc1ccccc1N1CCCC1)c1ccc(Br)o1,5.44% (inactive)
7,COc1ccc(NC(=O)/C(C#N)=C\c2ccc(Br)o2)cc1,9.72% (inactive)
8,O=C(COC(=O)/C=C/c1ccco1)Nc1ncc(C(F)(F)F)cc1Cl,-4.53% (inactive)
9,COc1ccc2ccccc2c1C1CC(=O)N2CN(Cc3ccco3)CSC2=C1C#N (stereo not drawn),4.69% (inactive)
10,Cc1nc2ncccn2c1-c1csc(NCc2ccco2)n1,28.8% (inactive)
11,CN(CCc1ccccc1)C(=O)c1ccc(NC(=O)Cc2ccc(NC(=O)C3CCN(C(=O)CCc4ccccc4)CC3)cc2)cc1,-4.37% (inactive)
12,COC(=O)c1ccc(C)c(NC(=O)CCSc2ccccc2)c1,4.21% (inactive)
13,Clc1ccc(OCc2nn3c(-c4ccco4)nnc3s2)c(Cl)c1,-1.9% (inactive)
14,CCOC(=O)C1=C(C)N=C2SC(C(=O)OC)=CC(=O)N2C1c1cc(OC)c(OC)c(OC)c1 (stereo not drawn),0.25% (inactive)
15,CNc1c(C(=O)O)ccc2c1C(=O)c1ccccc1C2=O,-29.9% (inactive)
16,CC(=O)C1=C(C)NC(C)=C(C(C)=O)C1c1cccs1,0.1% (inactive)
17,Cc1cc2ccccc2n1CCNC(=O)C1CCCCC1,22.4% (inactive)
18,CCNc1ccc(Br)cc(C(=O)/C=C/c2ccc3c(c2)OCO3)c1=O,-2.1% (inactive)
19,COc1cc(CC(=O)OCC(=O)Nc2cccc([N+](=O)[O-])c2)cc(OC)c1OC,5.53% (inactive)
20,CC(C)CC(=O)Nc1nnc(-c2ccco2)s1,0.89% (inactive)
21,Cc1ccc(N2C(=O)/C(=C\c3ccco3)SC2=S)cc1,-2.25% (inactive)
22,CC(C)c1ccc(/C=C/C(=O)N2CCc3ccccc3C2)cc1,-2.23% (inactive)
23,Cc1ccc(C2SCC(=O)N2Cc2cn3ccsc3n2)o1 (stereo not drawn),0.01% (inactive)

row,Compound,inhibition
1,CC(C)OC(=O)c1cccc(C(=O)O)n1,0.71% (inactive)
2,CCOC(=O)C1CCCN(C(=O)c2ccc(CNc3c(N4CCC(C)CC4)c(=O)c3=O)cc2)C1 (stereo not drawn),-4.81% (inactive)
3,Cc1ccccc1NC(=O)c1c(C)[nH]c(=S)c(C#N)c1-c1ccco1,-2.56% (inactive)
4,C(=C\c1ccco1)/C=N/n1cnnc1,-4.46% (inactive)
5,O=C1NC(c2ccc(Br)cc2)=N/C1=C/c1ccco1,-4.77% (inactive)
6,Cc1cc(C)nc(N/N=C/C2=C(N3CCOCC3)C(=C\c3ccc(Cl)cc3)/CC2)n1,-0.34% (inactive)
7,O=C(O)/C=C/C(=O)Nc1cccnc1,0.54% (inactive)
8,c1cn2cc(CSC3CCCCC3)nc2s1,2.38% (inactive)
9,O=[N+]([O-])c1cc(CN2CCOCC2)c2cccnc2c1O,17.9% (inactive)
10,Cc1occc1-c1nnc(SCC(=O)N2CCN(c3ccccc3)CC2)n1C,11.3% (inactive)
11,CCOC(=O)C1CCN(C(=O)COc2ccc(S(=O)(=O)NC(C)C)cc2)CC1,-2.82% (inactive)
12,Cc1nn(-c2ccccc2)c2sc(C(=O)N3CCc4ccccc4C3)cc12,-2.11% (inactive)
13,COC(C(=O)C(O)C(C)O)C1Cc2cc3cc(OC4CC(OC5CC(O)C(O)C(C)O5)C(O)C(C)O4)c(C)c(O)c3c(O)c2C(=O)C1OC1CC(OC2CC(OC3CC(O)C(OC)C(C)O3)C(O)C(C)O2)C(O)C(C)O1 (stereo not drawn),-1.16% (inactive)
14,CCN(C(=O)c1coc(=O)c(Br)c1)c1ccc2c(c1)OCO2,25.4% (inactive)
15,O=C(c1cc2n(n1)C(C(F)(F)F)CC(c1ccco1)N2)N1CCc2ccccc2C1 (stereo not drawn),-4.85% (inactive)
16,COC(=O)C1=C(N)OC2=C(C(=O)CCC2)C1c1cccs1 (stereo not drawn),0.5% (inactive)
17,COc1ccc(-n2c(C)cc(C(=O)CSc3nn4c(=O)c(C(C)(C)C)nnc4s3)c2C)cc1,-3.69% (inactive)
18,CCOC(=O)c1sc2nc(CC(=O)OC)nc(NCc3ccco3)c2c1C,6.59% (inactive)
19,CNc1ccccc(-c2ccc3cc4c(cc3n2)OCO4)c1=O,6.22% (inactive)
20,C=CCn1c(COc2ccc(F)cc2)nnc1SCC(=O)NC(=O)NCc1ccco1,0.17% (inactive)
21,CC1CCCN(C(=O)CN2CCN(C(=O)c3ccco3)CC2)C1 (stereo not drawn),-3.6% (inactive)
22,CCOc1ccc(-c2nnn(CC(=O)c3ccc4c(c3)OCCO4)n2)cc1OCC,-2.88% (inactive)
23,C/C(=N\Nc1ccc(Cl)c(C(=O)O)c1)c1ccc[nH]1,-6.35% (inactive)

row,Compound,inhibition
1,Cc1ccc[n+](-c2[nH]c(=O)sc2/C=N/NC(=O)c2ccccc2[O-])c1,0.56% (inactive)
2,COc1ccccc1/C=C(/CC(=O)NCc1ccccc1)c1nc2ccccc2s1,0.36% (inactive)
3,O=C(N/N=C/c1cn(Cc2cccc(F)c2)c2ccccc12)c1cc(O)cc(O)c1,6.55% (inactive)
4,CCc1ccc2nc(N3CCN(C)CC3)c(C#N)cc2c1,4.9% (inactive)
5,CCc1ccc(CC)c(S(=O)(=O)Nc2ccc(C(=O)O)c(O)c2)c1,4.62% (inactive)
6,CN(C)c1ccc(NC(=O)CSc2nc3ccccc3c(=O)n2C2CCCCC2)cc1,2.21% (inactive)
7,COc1ccc(-c2ccc(C#N)c(SCC(=O)Nc3sc4c(c3C#N)CCC4)n2)cc1OC,2.31% (inactive)
8,Cc1cc(C)nc(N2CCC(C(=O)O)CC2)n1,0.27% (inactive)
9,COCc1cc(C)nc(NCCO)c1C#N,0.98% (inactive)
10,O=C(CSc1nnnn1-c1ccccc1)Nc1ncc2c(n1)CC(c1ccco1)CC2=O (stereo not drawn),0.22% (inactive)
11,O=C(NC1CCCC1)C(c1ccco1)N(Cc1ccccc1)C(=O)c1csnn1 (stereo not drawn),-2.57% (inactive)
12,Cc1ccc(C(=O)Nc2ccc(O)c(C(=O)O)c2)o1,3.82% (inactive)
13,COc1ccc(S(=O)(=O)Cc2ccc(C(=O)N3CCN(c4ccccc4)CC3)o2)cc1,2.72% (inactive)
14,CCCN1C(=O)S/C(=C\c2ccc(N3CCOCC3)cc2C)C1=O,3.79% (inactive)
15,CC(=O)Nc1ccc(NC(=O)C(C)OC(=O)CC23CC4CC(CC(Br)(C4)C2)C3)cc1 (stereo not drawn),2.41% (inactive)
16,CCn1c(SCC(=O)Nc2cc(C)on2)nnc1-c1cccnc1,15% (inactive)
17,CCOc1ccc(-n2c(Cc3cc(=O)[nH]c(=O)[nH]3)nnc2SCC(N)=O)cc1,1.18% (inactive)
18,CCOc1cc(N2CCOCC2)c(OCC)cc1NS(=O)(=O)c1ccc(Cl)s1,9.78% (inactive)
19,Cc1ccc(N(CC(=O)NCCSCc2ccco2)S(=O)(=O)c2ccc(F)cc2)cc1,1.13% (inactive)
20,CC1=C(C(=O)Nc2ccccc2F)C(c2ccsc2)C2=C(CC(c3ccccc3)CC2=O)N1 (stereo not drawn),4.39% (inactive)
21,COc1cccc(CNC(=O)CCNS(=O)(=O)c2cccs2)c1,2.89% (inactive)
22,CCOC(=O)C1CCN(C(c2cccs2)c2sc3nc(C)nn3c2O)CC1 (stereo not drawn),-0.51% (inactive)
